Records with an inconclusive call do not appear. Where a call stands in place of a potency, no number is given. Activity calls are given as the source filed them. Calls come from the whole dose curve.

Potency data for 34 compounds are collected here from PubChem BioAssay (NCATS).
Potency is the fitted concentration of half-maximal effect.

The target in this assay is Nucleoprotein (Lymphocytic choriomeningitis virus (strain Armstrong)) (UniProt P09992). Description: qHTS for Inhibitors of the Functional Ribonucleoprotein Complex (vRNP) of Lymphocytic Choriomeningitis Arenaviruses (LCMV): LCMV Primary Screen - GLuc reporter signal (AID 1347086). Note: nearly all actives have a fitted effect of over 70% in size. The conditions noted are these: LCMV minigenome vRNP cell assay, Gaussia luciferase reporter; series mostly up to 57.5 µM.
Nucleoprotein (Lymphocytic choriomeningitis virus (strain Armstrong)), sequence (P09992 whole entry, looked up): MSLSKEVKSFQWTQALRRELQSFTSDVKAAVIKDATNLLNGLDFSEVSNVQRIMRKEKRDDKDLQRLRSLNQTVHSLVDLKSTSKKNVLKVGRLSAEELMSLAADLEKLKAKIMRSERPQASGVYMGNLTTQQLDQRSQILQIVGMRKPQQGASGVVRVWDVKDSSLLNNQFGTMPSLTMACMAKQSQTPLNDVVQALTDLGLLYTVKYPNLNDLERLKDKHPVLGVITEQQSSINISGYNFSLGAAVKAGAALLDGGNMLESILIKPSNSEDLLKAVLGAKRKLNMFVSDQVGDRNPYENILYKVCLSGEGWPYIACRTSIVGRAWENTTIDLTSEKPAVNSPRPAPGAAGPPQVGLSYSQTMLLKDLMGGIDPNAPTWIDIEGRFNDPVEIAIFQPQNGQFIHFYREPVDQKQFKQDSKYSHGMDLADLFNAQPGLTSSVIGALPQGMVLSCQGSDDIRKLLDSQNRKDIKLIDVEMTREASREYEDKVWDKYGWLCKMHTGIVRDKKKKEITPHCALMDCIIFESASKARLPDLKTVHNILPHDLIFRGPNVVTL
Turning to `CCN(CC)C(=O)[C@@H]1C=C2c3cccc4[nH]cc(c34)C[C@H]2N(C)C1`, the Potency entry was “inactive”. With `CO[C@H]1C[C@@H]2CC[C@@H](C)[C@@](O)(O2)C(=O)C(=O)N2CCCC[C@@H]2C(=O)O[C@H]([C@H](C)C[C@@H]2CC[C@H](OCCO)[C@H](OC)C2)CC(=O)[C@H](C)C=C(C)[C@@H](O)[C@@H](OC)C(=O)[C@H](C)C[C@H](C)C=CC=CC=C1C`, the Potency is 0.544 µM (active). Then `Nc1cc(C(Cl)=C(Cl)Cl)c(S(N)(=O)=O)cc1S(N)(=O)=O`, with “inactive”. For `CNCCCCOc1ccccc1Cc1ccccc1` the value was “inactive”.

Consider `CCOC(=O)c1ccc(N)cc1`, for which the Potency result is “inactive”.

On to `Nc1ncn([C@H]2C[C@H](O)[C@@H](CO)O2)c(=O)n1`, for which the Potency result was “inactive”.

Consider `CN(C)C(=O)COC(=O)Cc1ccc(OC(=O)c2ccc(N=C(N)N)cc2)cc1`, for which the Potency entry was “inactive”. Then `C#CC(O)(C=CCl)CC` (centres undefined), with “inactive”. For `N#C[C@H]1C[C@H]2C[C@@H]2N1C(=O)[C@@H](N)C12CC3CC(CC(O)(C3)C1)C2` the value was “inactive”; for `COCC(=O)Nc1c(I)c(C(=O)NCC(O)CO)c(I)c(C(=O)N(C)CC(O)CO)c1I` (centres undefined), “inactive”. Take `COc1cc(NS(C)(=O)=O)ccc1Nc1c2ccccc2nc2ccccc12`: the Potency is 5.62 µM (active). `O=C(O)Cc1ccc(-c2ccccc2)cc1`: the Potency result was “inactive”. For `CCCC(=O)O[C@]1(C(=O)CO)CC[C@H]2[C@@H]3CCC4=CC(=O)CC[C@]4(C)[C@H]3[C@@H](O)C[C@@]21C` the value was “inactive”; for `CCCc1ccc(OCC(=O)N2CCN(C(=O)COc3ccc(CCC)cc3OC)CC2)c(OC)c1`, “inactive”.

For `CC(=O)N1CCN(c2ccc(OC[C@H]3CO[C@](Cn4ccnc4)(c4ccc(Cl)cc4Cl)O3)cc2)CC1`, the Potency result was “inactive”.

For `CN(C)CCc1c[nH]c2cccc(OP(=O)(O)O)c12`, the Potency result was “inactive”. Then `C=CC[C@@H]1C=C(C)C[C@H](C)C[C@H](OC)[C@H]2O[C@@](O)(C(=O)C(=O)N3CCCC[C@H]3C(=O)O[C@H](C(C)=C[C@@H]3CC[C@H](O)[C@H](OC)C3)[C@@H](C)[C@@H](O)CC1=O)[C@@H](C)C[C@@H]2OC`, with 30.6 µM (active); and `O=C(NCC1CCCCN1)c1cc(OCC(F)(F)F)ccc1OCC(F)(F)F` (centres undefined), with “inactive”. With `CC(C)Cc1ccc(C(C)C(=O)O)cc1` (centres undefined), the Potency result was “inactive”.

With `Cc1cc(O)c2ccccc2c1O`, the Potency entry is “inactive”. Then `CCCCCCNC(=O)n1cc(F)c(=O)[nH]c1=O`, with “inactive”; and `Cc1cccc(C)c1OCC(=O)N[C@@H](Cc1ccccc1)[C@@H](O)C[C@H](Cc1ccccc1)NC(=O)[C@H](C(C)C)N1CCCNC1=O`, with 38.5 µM (active). Then `COc1cccc2c1C(=O)c1c(O)c3c(c(O)c1C2=O)C[C@@](O)(C(=O)CO)C[C@@H]3O[C@H]1C[C@H](N)[C@@H](O)[C@H](C)O1`, with 1.37 µM (active). For `CN(C)c1ccc2nc3ccc(=[N+](C)C)cc-3sc2c1` the value was 6.85 µM (active); for `COc1cc(C)nc(-n2nc(C)cc2OC)n1`, “inactive”.

Consider `CC(=O)OC[C@H]1O[C@@H](n2ncc(=O)[nH]c2=O)[C@H](OC(C)=O)[C@@H]1OC(C)=O`, for which the Potency entry was “inactive”.

Regarding `Nc1ccc(C(=O)Nc2ccccc2N)cc1`, the Potency result was “inactive”. Regarding `CCCCOC(=O)c1ccc(N)cc1`, the Potency entry was “inactive”. Then `CNC(=O)c1ccccc1Sc1ccc2c(/C=C/c3ccccn3)n[nH]c2c1`, with “inactive”; and `Cc1ccccc1C(=O)Nc1ccc(C(=O)N2CCCC(N(C)C)c3ccccc32)cc1` (centres undefined), with “inactive”; and `O=C1CN(/N=C/c2ccc([N+](=O)[O-])o2)C(=O)N1`, with “inactive”. For `CC(C=CC1=C(C)CCCC1(C)C)=CC=CC(C)=CC(=O)O` the value was “inactive”; for `COc1cc(C(=O)NS(=O)(=O)c2ccccc2C)ccc1Cc1cn(C)c2ccc(NC(=O)OC3CCCC3)cc12`, “inactive”. Then `Cc1c(N)nc([C@H](CC(N)=O)NC[C@H](N)C(N)=O)nc1C(=O)N[C@H](C(=O)N[C@H](C)[C@@H](O)[C@H](C)C(=O)N[C@H](C(=O)NCCc1nc(-c2nc(C(=O)NCCCCN=C(N)N)cs2)cs1)[C@@H](C)O)[C@@H](O[C@@H]1O[C@@H](CO)[C@@H](O)[C@H](O)[C@@H]1O[C@H]1O[C@H](CO)[C@@H](O)[C@H](OC(N)=O)[C@@H]1O)c1cnc[nH]1`, with “inactive”.
